Each structure is given as a SMILES string. Inconclusive results are not listed. Where a call stands in place of a potency, no number is given. Calls of active or inactive are those of the source. The call rests on the fitted dose curve; in most records, active means well fitted curve in the direction sought with a large enough effect; inconclusive means small, poorly fitted or top-dose-only effect, or another doubt; inactive means no such curve, though single readings can be large; an effect the other way counts as inactive or inconclusive.
Potency means the concentration at half of the fitted maximal effect.

The first assay can be described thus: Cell Viability - LYMP1-003 - Assay at 24 hr (AID 963). The note with it: LYMP1-003 lymphoblastoid cell viability; series mostly up to 92.2 µM. Summed up:
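Acute toxicity in LYMP1-003 lymphoblastoid cells: 24 hr compound treatment at 37 C, ATP measured with CellTiter-Glo after 30 min at room temperature. AC50 derived by fitting the Hill equation to qHTS titrations.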
On to `O=[N+]([O-])c1c(Cl)c(Cl)cc(Cl)c1Cl`, for which the Potency entry is “inactive”.
Turning to `CC(=O)[O][Hg][c]1ccccc1`, the Potency was 3160 nM (active).
For `Nc1ccc([N+](=O)[O-])cc1`, the Potency result was “inactive”.
In the case of `C=CC(=O)NCNC(=O)C=C`, the Potency result is “inactive”.

A further assay is described as follows: Cell Viability - LYMP1-003 - Assay at 40 hr (AID 964). Further: nearly all actives have a fitted effect of over 60% in size. As to conditions: LYMP1-003 lymphoblastoid viability; series mostly up to 92.2 µM. Summed up: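 This qHTS cytotoxicity screen treats human lymphoblastoid cells (LYMP1-003) with compounds for 40 hr and quantifies cellular ATP via luciferase luminescence.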
Consider `O=[N+]([O-])c1c(Cl)c(Cl)cc(Cl)c1Cl`, for which the Potency result is “inactive”.
Consider `CC(=O)[O][Hg][c]1ccccc1`, for which the Potency is 1580 nM (active).
The same measure, in the same setting: the value for `Nc1ccc([N+](=O)[O-])cc1` was “inactive”; that for `C=CC(=O)NCNC(=O)C=C` was “inactive”.

A further assay is described as follows: Cell Viability - LYMP2-003 (AID 965).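 Further: cells exposed to compounds for 24 h before reading; nearly all actives have a fitted effect of over 50% in size.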 The note with it: LYMP2-003 lymphoblastoid cell viability; series mostly up to 92.2 µM. Summed up: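 Seed 2500 lymphoblastoid cells/well; incubate 5 hr, 37 C; add compounds; incubate 24 hr, 37 C; add CellTiter-Glo, 30 min RT; read luminescence. AC50 from Hill fit.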
On to `O=[N+]([O-])c1c(Cl)c(Cl)cc(Cl)c1Cl`, for which the Potency result was “inactive”.
The same measure, in the same setting: the value for `CC(=O)[O][Hg][c]1ccccc1` was 1580 nM (active).
`Nc1ccc([N+](=O)[O-])cc1`: the Potency result was “inactive”.
Consider `C=CC(=O)NCNC(=O)C=C`, for which the Potency result is “inactive”.

Another assay can be described thus: Cell Viability - LYMP2-004 (AID 966). Further: nearly all actives have a fitted effect of over 65% in size. The note with it: LYMP2-004 lymphoblastoid cell viability, qHTS; series mostly up to 92.2 µM. The method, boiled down: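 Acute toxicity is scored as a concentration-dependent drop in intracellular ATP, quantified by luciferase luminescence, in human lymphoblastoid cells exposed to compound for 24 hr. AC50 derives from Hill-equation modelling.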
In general terms: qHTS replaces the single test concentration by a dilution series.
`O=[N+]([O-])c1c(Cl)c(Cl)cc(Cl)c1Cl`: the Potency entry is “inactive”.
Still for that read-out and setting: the value for `CC(=O)[O][Hg][c]1ccccc1` was 1000 nM (active); that for `Nc1ccc([N+](=O)[O-])cc1` was “inactive”; that for `C=CC(=O)NCNC(=O)C=C` was “inactive”.

These data come from PubChem BioAssay (NCATS).
